Laboratory results as given in PubChem BioAssay (EPA / NIEHS).
Calls of active or inactive are those of the source. Rule for the calls: active = hit-call score of the fitted dose curve at least 0.9, where 1 is the maximum; inactive = score below 0.9.

These compounds were tested on Insulin-like growth factor-binding protein 1 (IGFBP1), IGFBP1 (gene 3484) (assay: LTEA_HepaRG_IGFBP1: Life Technologies and Expression Analysis (LTEA) Assay for Insulin-like growth factor-binding protein 1 (IGFBP1) using HepaRG (AID 2283508)). Conditions: mRNA level, 48 h; actives raise or lower the signal.
Description: LTEA_HepaRG is a cell based, multiplexed-readout assay that uses HepaRG, a human liver cell line, with measurements taken at 48 hours after chemical dosing on a 96-well plate.LTEA_HepaRG_IGFBP1 is one of 102 assay component(s) measured in the LTEA HepaRG cell culture assay. It is a marker of Cell proliferation, survival, death.Data from the assay component LTEA_HepaRG_IGFBP1 was analyzed into 1 endpoint. This assay endpoint, LTEA_HepaRG_IGFBP1, was analyzed with bidirectional fitting relative to DMSO as the negative control and baseline of activity. Using a type of inducible reporter, measures of mRNA induction for gain or loss-of-signal activity can be used to understand regulation of transcription factor activity. To generalize the intended target to other relatable targets, this assay endpoint is annotated to the transporter intended target family, where the subfamily is hormone carrier protein.
A total of 1060 chemcials from the ToxCast library were tested in eight-point concentration-response experiments. Cell culture and cytotoxicity assays were conducted at Thermo Fisher Scientific's Custom Services facility (Madison, WI). A single lot of human HepaRG cells (Thermo Fisher Scientific, Frederick, MD) was used for the cell culture experiments. 96-well format collagen type I coated plates of human HepaRG cells were prepared using established methods. Briefly, cryopreserved HepaRG cells were thawed, plated at a density of approximately 100,000 cells/well in HepaRG Thaw, Plate, and General Purpose media (HPRG770, Thermo Fisher Scientific), and incubated for 48 hours. 0.5% DMSO was selected as vehicle control to balance the requisite need of DMSO in HepaRG cultures to maintain differentiation (for example, baseline metabolism, proportions of hepatocytes vs. cholangiocytes), while enabling further hepatic receptor pathway activation (for example, PXR and CAR) in response to chemical exposure. 48 hours after plating, the culture medium was replaced with HepaRG Serum-Free Incudtion Media. Cells were exposed to each test chemical in duplicate and maintained in CO2 incubators for another 48 hours. Chemical plates were thawed to room temperature and 200x concentrations of treatment groups were prepared. 8-point conentration-reponse curves were made with the highest exposure at 100 uM, followed by half-log dilutions, all in 0.5% DMSO. Each test plate contained variouse controls, induction positive controls (1mM phenobarbital), cytotoxicity positive controls ([…] aflatoxin B1), vehicle controls (0.5% DMSO), and total lysis controls (0.5% DMSO). Cell morphology images were taken using an Essen IncuCyte FLR automated microscope, with six 96-well plates imaged in about 24 minutes. Images were captured and exported and JPEG files. Spent culture media was transfered to black-well plates for the LDH assay, and remaining media was sorted at -80 C for later use. Cells were treated with RLT buffer and frozen until shipped for gene expression analysis. Total RNA was isolated from the cell suspension in 75 uL of Buffer RLT (Qiagen, Germantown, MD 20874) by Quintiles/Expression Analysis (Durham, NC) using a custom isolation procedure. Total RNA from each plate well was transferred to a preamplification plate. Fluidigm's 96.96 Dynamic ArrayTM (Fluidigm, Amsterdam, the Netherlands) technology was used for gene expression analyses by quantitative reverse transcription polymerase chain reaction (qRT-PCR, performed by Quintiles/Expression Analysis, Durham, NC)89. Standard TaqManTM Assays (Applied Biosystems/ThermoFisher Scientific, Foster City, CA) were used to assess the expression of 93 genes selected based on their selectivity and sensitivity to important hepatic receptors known to be modulated by environmental chemicals; importance in human hepatocyte functionality; and hepatotoxicity. […]

outcome, inactive:
CCCCCCCC[Si](OCC)(OCC)OCC
CO[C@H]1/C=C/O[C@@]2(C)Oc3c(C)c(O)c4c(O)c(c(/C=N/N5CCN(C)CC5)c(O)c4c3C2=O)NC(=O)/C(C)=C\C=C\[C@H](C)[C@H](O)[C@@H](C)[C@@H](O)[C@@H](C)[C@H](OC(C)=O)[C@@H]1C
CC(C)(O)c1ccc(CNC(=O)c2cccnc2Oc2ccc3nonc3c2)cc1
O=C(OCCCCCCOC(=O)c1ccccc1)c1ccccc1
CCCCCCCCOc1ccc(C(=O)c2ccccc2)c(O)c1
O=CCCCC=O
CCCCOC(=O)c1ccc(O)cc1
CCN(Cc1cccc(S(=O)(=O)O)c1)c1ccc(C(=C2C=CC(=[N+](CC)Cc3cccc(S(=O)(=O)O)c3)C=C2)c2ccccc2S(=O)(=O)[O-])cc1
CC[C@H](NC(=O)c1cc(F)ccc1NS(=O)(=O)c1cccc2cccnc12)c1ccccc1
O=C(O)c1ccccc1-n1cc(C(=O)O)c(=O)c2cc(Nc3c(F)cc(F)cc3Cl)c(Cl)cc21
c1ccc2ccccc2c1
CCCCCCCCCCCO
O=C=NCCCCCCN=C=O
Cc1ncc(CO)c(CO)c1O
Oc1ccccc1
O=C(O)c1ccccc1C(=O)OCc1ccccc1
O=C1CCC(C2CCCCC2)CC1
Cc1cn([C@H]2C[C@H](N=[N+]=[N-])[C@@H](CO)O2)c(=O)[nH]c1=O
CCCCCCCCCCCCO
Cc1cccc2ccccc12
NCc1cccc(C2CCN(C(=O)c3ccc(C#Cc4ccccc4F)o3)CC2)c1
CCOC(=O)O[C@H](C)OC(=O)c1ccc2c(c1)cc(C(=O)NC1CCN(C(C)C)CC1)n2Cc1cc(-c2ccc(Cl)s2)on1
O=C1c2ccccc2C(=O)N1CCc1noc(-c2ccc(CN3CCCCCC3)s2)n1
CN1C(=O)CC[C@H]1c1cccnc1

AC50, active:
O=C(O)Cc1cc(I)c(Oc2ccc(O)c(I)c2)c(I)c1 71.1 µM
CCCCCCCCCCCC[N+](C)(C)C 84.2 µM
Clc1cc(Cl)c2c(c1)N=C1CCCCCN1C2 15.5 µM
CC(C)(c1cc(Br)c(O)c(Br)c1)c1cc(Br)c(O)c(Br)c1 69.1 µM
COc1cc(C(=O)NC2CCN(C)CC2)ccc1Nc1ncc2c(n1)N(C1CCCC1)CC(F)(F)C(=O)N2C 23.3 µM
Cc1cc(F)ccc1-c1cc(N2CC[C@@H](O)[C@H]2CO)ncc1N(C)C(=O)C(C)(C)c1cc(C(F)(F)F)cc(C(F)(F)F)c1 70.5 µM
OC12N=C(c3ccccc3)SC1Cc1cc(Cl)ccc12 (stereo not given) 13 µM
CC(=O)N1CCN(c2ccc(OC[C@H]3CO[C@](Cn4ccnc4)(c4ccc(Cl)cc4Cl)O3)cc2)CC1 15.1 µM
COc1cccc([C@H](O)C2CCN(CCc3ccc(F)cc3)CC2)c1OC 33.6 µM
CN1C(=O)N(c2ccccc2Br)Cc2cnc(Nc3ccc4c(c3)OCC(CO)O4)nc21 (stereo not given) 62.3 µM
CN(C)C(=O)C1(N2CCCCC2)CCN(CC[C@@]2(c3ccc(Cl)c(Cl)c3)CN(C(=O)c3ccccc3)CCO2)CC1 21.6 µM
Clc1ccccc1C(c1ccccc1)(c1ccccc1)n1ccnc1 16.7 µM
CC(C)(C)c1csc(-c2cc3cc(OCc4ccccc4CC(=O)O)ccc3o2)n1 32.2 µM
Cc1ccc2oc(CN(Cc3ccccc3)C(=O)Nc3c(F)cc(F)cc3F)c(-c3ccc(Cl)cc3)c2c1 70.8 µM
COc1ccc2cc(S(=O)(=O)N[C@H](CC(=O)N[C@H](Cc3ccc(CN4[C@H](C)CCC[C@@H]4C)cc3)C(=O)N(C)C(C)C)c3ccc4c(c3)OCO4)ccc2c1 13 µM
CN(C)c1ccc(C(=C2C=CC(=[N+](C)C)C=C2)c2ccc(N(C)C)cc2)cc1 3.64 µM
